uPA surface inh: qHTS for Inhibitors of Cell Surface uPA Generation; cell surface uPA generation assay, qHTS; Potency, µM (titrated, usually from 38.3 µM), usual class: inhibitors; 0.31% of 330,000 active; AID 540303, 2011; active means well fitted inhibition curve with a large enough effect; inconclusive means small, poorly fitted or top-dose-only effect; inactive means no such curve, though single readings can be large or run the other way; tested in mouse RAW 264.7 cells; further: nearly all actives have a fitted effect of over 55% in size
IL2 activator: qHTS of IL-2 Activators; activation, % (series mostly up to about 46 µM); IL-2 activation reporter assay, cell-based qHTS; stimulated with anti-CD3/CD4/CD28 beads; in transgenic mouse T cells; 0.065% of 360,000 active; in the data active means activation above about 50%; inconclusive means mostly about 30% to 49%
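Screening format: compound pinned onto unstimulated transgenic mouse T cells, 60 min incubation, then anti-CD3/anti-CD4/anti-CD28 bead stimulation for 18 hours at 37 degrees C, followed by EGFP and DsRed detection.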
Epigenetic derep: Quantitative High-Throughput Screen for Regulators of Epigenetic Control | murine LDR cells, GFP reporter derepression, 30 h | Potency, µM (doses to about 53.9 µM), hits mostly activators | 0.2% of 280,000 active; further: nearly all actives have a fitted effect of over 60% in size
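Murine LDR cells bearing a silenced CMV-driven GFP reporter were exposed to compound for 30 h at 37 C. After PBS washes, GFP-positive cells (20-120 um objects) counted by laser-scanning microplate cytometry.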
p53 reactivator: qHTS assay for re-activators of p53 using a Luc reporter | H1299 p53-A138V BP100-luciferase reporter, luminescence, 24 h | Potency, µM (highest dose often 92.2 µM), most hits filed as activators | 0.063% of 320,000 active | AID 504706, 2011; further: nearly all actives have a fitted effect of over 45% in size
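H1299 (p53-null), stable ts p53-A138V + BP100-Luc; 1000 cells/well, Opti-MEM/10% FBS; cpd 4 pt, 1:5; 24 h, 37 deg C, 5% CO2; detection reagent 10 min RT; luminescence.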
PINK1 expr mod: A Quantitative High throughput Screen to Identify Chemical Modulators of PINK1 Expression; 0.2% of 410,000 active; Potency, µM (doses to about 76.6 µM), usual class: activators; PINK1 immunofluorescence, high-content cytometry, 24 h; active means well fitted activation curve with a large enough effect; inconclusive means small, poorly fitted or top-dose-only effect; cell line not stated here; further: nearly all actives have a fitted effect of over 65% in size
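Cells are seeded, rested 12 hours, then given compound at five concentrations or DMSO for 24 hours. After fixation, blocking and antibody staining, PINK1 amount and mitochondrial localization are scored; CCCP serves as control.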
miR-21 reporter: qHTS Assay for Modulators of miRNAs and/orActivators of miR-21; HeLa miR-21 FLuc reporter, luciferase, 48 h; Potency, µM (highest dose often 38.3 µM), usual class: activators; 340,000 tested, under 10 active; AID 2288, 2010;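 further: miR-21 action dims this reporter so a rising signal means less miR-21 action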
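Compounds were titrated across several concentrations (up to approximately 40 uM) and incubated 48 hours with HeLa miR-21-FLuc reporter cells (miR-21 target sequence downstream of FLuc, endogenous miR-21). Readout was firefly luciferase luminescence after lytic detection reagent.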
Hits are given with their value; – = inactive; ? = inconclusive; · = no result given. Hits are enriched below; roughly 0.62% of the tested compounds scored in any of these assays. Unless noted, the call rests on the fitted dose curve; in most records, active means well fitted curve in the direction sought with a large enough effect; inconclusive means small, poorly fitted or top-dose-only effect, or another doubt; inactive means no such curve, though single readings can be large; an effect the other way counts as inactive or inconclusive.

SMILES | uPA surface inh | IL2 activator | Epigenetic derep | p53 reactivator | PINK1 expr mod | miR-21 reporter
Cc1cc(C(=O)NCC2CCC3(CCN(Cc4ccc(-c5ccccc5)cc4)CC3)O2)n(C)n1 (stereo not drawn) | · | · | · | · | – | ·
CC(=O)Oc1cc(O)c2c(=O)c(OC(C)=O)c(-c3ccc(OC(C)=O)c(OC(C)=O)c3)oc2c1 | 10µM | – | · | · | – | ·
CC(=O)C(C(C)=O)c1c(Cl)c(O)c(O)c2c(C(=O)c3ccccc3)coc12 | – | – | ? | – | 16µM | ?
Cn1cccc1/C=C1\SC(=O)N(c2ccc(O)cc2)C1=O | – | 51 | ? | – | – | –
CCOc1ccc(N2C(=O)S/C(=C\c3cccn3C)C2=O)cc1 | – | – | – | – | ? | –
c1ccc2c(N=NN3CCCCC3)ccnc2c1 | · | · | · | · | – | ·
CC[N+]1=C(C)C(C)(C)c2cc(C)ccc21 | – | – | ? | – | 22µM | –
COC(=O)C1=C(C)NC(=O)CC1c1ccc(C(=O)OC)cc1 (stereo not drawn) | – | – | – | – | – | –
Cc1ccc2c(c1)CN(CCC(=O)NCc1cc(C)n(C)n1)CC(C)O2 (stereo not drawn) | · | · | · | · | – | ·
CCOC(=O)C1CCCN(C(=O)c2cnn(-c3nccc(-c4cc(C)sc4C)n3)c2C)C1 (stereo not drawn) | · | · | · | · | – | ·
C(=N\NC1=Nc2cccc3cccc1c23)/c1ccccc1 | – | 268 | – | 50µM | – | –
CC(C)N(CCC(=O)c1ccc2ccccc2c1)Cc1ccccc1 | 3.2µM | – | ? | – | – | ·
COc1ccc2c(c1)C1OCCC1C(c1ccco1)N2 (stereo not drawn) | 2.5µM | – | · | · | – | ·
O=c1oc2ccccc2cc1-c1nc(-c2ccccc2)no1 | – | – | – | ? | – | –
C=CCN1C(=O)[C@@H]2Cc3c([nH]c4ccccc34)C(c3cc(OC)c(OC)c(OC)c3)N2C1=S (stereo partly drawn) | – | 105 | · | – | – | –
COc1cccc(CNc2ncnc3sc(C(=O)N4CC5CCC4C5)c(C)c23)c1OC (stereo not drawn) | · | · | · | · | – | ·
CN(CC1CCCO1)S(=O)(=O)c1ccc(C(=O)Nc2nc(-c3ccccn3)cs2)cc1 (stereo not drawn) | 4µM | – | – | – | – | –
C/C(=N\NC(=O)CN1CCOCC1)C(C)(C)C | – | – | – | – | 10µM | –
NC(=O)c1cc2ccccc2o/c1=N/NC(=O)c1cccs1 | – | – | – | – | – | –
CO[C@H]1[C@H](NC(=O)c2ccco2)c2ccccc2C12CCN(Cc1ccc3cccc(F)c3n1)CC2 | · | · | · | · | – | ·
COc1ccc(-c2coc3cc(OC(C)=O)ccc3c2=S)cc1 | – | – | · | · | 18µM | ·
Cc1ccc(C)c(CN2C[C@H](Sc3nc4ccccc4[nH]3)C[C@H]2C(=O)N2CCCN(C)CC2)c1 | · | · | · | · | – | ·
CCn1cc(C(=O)O)c(=O)c2cnc(N3CCN(C(=S)Nc4ccccc4)CC3)nc21 | – | – | – | – | – | –
C[C@H](NC(=O)[C@H](Cc1ccccc1)n1c(=O)[nH]c2ccccc2c1=O)C(=O)N1CCC(C(=O)O)CC1 | 4.5µM | – | · | – | – | –
COc1cc(C(=O)NCc2cc(C)nc3ccccc23)cc(OC)c1OC | – | – | – | – | – | –
SMILES | uPA surface inh | IL2 activator | Epigenetic derep | p53 reactivator | PINK1 expr mod | miR-21 reporter
COc1ccc(CN2CCCC(n3cc(C(=O)N4CCCCC4)nn3)C2)c(OC)c1OC (stereo not drawn) | · | · | · | · | – | ·
COc1cccc(CN2C(=O)NC(C)(C3CCN(Cc4ccc(C)o4)CC3)C2=O)c1OC (stereo not drawn) | · | · | · | · | – | ·
COCCn1c(C)cc(C(=O)COC(=O)c2ccccc2Br)c1C | 2.5µM | – | – | – | – | –
Cc1ccc(C)c(Oc2cc(NC(=O)CCCn3nc(C)c([N+](=O)[O-])c3C)cc([N+](=O)[O-])c2)c1 | – | – | – | ? | 45µM | –
COC(=O)c1cc(O)cc(OC)c1Oc1cc(C)cc(O)c1C(=O)O | 0.89µM | – | – | – | – | ?
CC[n+]1c(/C=C/Nc2ccccc2)oc2ccccc21 | – | – | 16µM | – | – | –
COC(=O)c1cccc(C(=O)N2CCc3c(C(=O)OC)c(OCc4ccccn4)cc(=O)n3CC2)c1 | · | · | · | · | – | ·
O=C(CCN1C(=O)/C(=C/C=C/c2ccccc2)SC1=S)Nc1ccccn1 | – | – | 14µM | – | – | –
O=C(NC(NC(=S)Nc1cccc(Cl)c1)C(Cl)(Cl)Cl)OCc1ccccc1 (stereo not drawn) | – | – | – | – | 7.9µM | ?
Fc1ccc(NC(=S)NCCc2ccc(Cl)cc2)cc1 | – | – | – | ? | – | –
COc1ccc(COc2cc(-c3cccc(OC)c3)nc3ccc(N)cc23)cc1 | 1.1µM | – | – | – | – | –
CN1CCN(Cc2c(O)ccc3occ(C(=O)c4ccccc4)c23)CC1 | – | – | – | – | – | –
COC(=O)c1ccc([C@H]2CC(=O)O2)cc1 | 4.5µM | – | · | – | – | –
COc1ccc(N2C(=O)[C@@H]3C[C@H]2CN3Cc2cccn2-c2ccccn2)cc1Cl | · | · | · | · | – | ·
CC[n+]1c(/C=C/Nc2ccccc2)oc2ccc(OC)cc21 | – | – | 13µM | – | – | –
CC(C)(C)S(=O)(=O)/C(C#N)=N/Nc1ccc(Cl)cc1 | – | – | – | – | 28µM | ?
COC(=O)c1ccc(C(=O)N2CCc3c(C(=O)NC(C)c4ccco4)c(OC)cc(=O)n3CC2)cc1 (stereo not drawn) | · | · | · | · | – | ·
CC[n+]1c(/C=C/N(C)c2ccccc2)oc2ccc(F)cc21 | – | – | – | – | – | ?
N#C/C(=C/c1ccc(N2CCCCCC2)o1)c1ccc(Cl)cc1 | · | – | 7.1µM | – | 7.9µM | ?
O=C1c2ccc3c4c(ccc(c24)C(=O)N1CCCCO)C(=O)N(CCCCO)C3=O | 2.5µM | – | – | – | – | ?
Cc1cc(C(=O)Nc2ccccc2-c2nc(CNC(=O)c3ccc(F)cc3F)c(C)o2)c(C)o1 | · | · | · | · | – | ·
Cc1cc(C)cc(C(=O)NCc2nc(-c3cccc(NC(=O)c4ccccn4)c3)oc2C)c1 | · | · | · | · | – | ·
CCOc1ccccc1Nc1nnc(-c2cc3cc(OC)ccc3oc2=O)s1 | · | · | 18µM | · | – | –
C(=N\NC1=Nc2cccc3cccc1c23)/c1cccnc1 | – | – | – | – | – | –
COC(=O)c1c(OCc2ccccn2)cc(=O)n2c1CCN(Cc1ccc3c(c1)CCCN3C)CC2 | · | · | · | · | – | ·
CCOC(=O)N1CCN(c2c(NCc3ccc(Cl)cc3)c(=O)c2=O)CC1 | 2.8µM | – | – | – | – | –
COc1ccc2oc(=O)c(-c3nnc(NCc4ccco4)s3)cc2c1 | – | – | – | – | – | –
O=C(N/N=C/c1ccc2c(c1)OCO2)c1ccc(Br)o1 | – | – | – | 3.2µM | – | –
COc1ccc(/C=N/Nc2nnc(-c3ncc[nH]3)c3ccccc23)cc1 | – | – | – | – | – | –

Screening results: PubChem, National Center for Advancing Translational Sciences (NCATS)
